High-throughput results from PubChem BioAssay.
PTHR1 ag – PTHR1 (human) receptor agonism; HEK293 GP2 PTHR1 cells, GloSensor cAMP luminescence, 1 h; Potency, µM (series often up to 115 µM), inactives show top-dose activation, most hits filed as activators; hit rate 0.075% among 410,000; note: potency is the fitted concentration of half-maximal effect; nearly all actives have a fitted effect of over 55% in size
Target sequence (Q03431 whole entry, looked up): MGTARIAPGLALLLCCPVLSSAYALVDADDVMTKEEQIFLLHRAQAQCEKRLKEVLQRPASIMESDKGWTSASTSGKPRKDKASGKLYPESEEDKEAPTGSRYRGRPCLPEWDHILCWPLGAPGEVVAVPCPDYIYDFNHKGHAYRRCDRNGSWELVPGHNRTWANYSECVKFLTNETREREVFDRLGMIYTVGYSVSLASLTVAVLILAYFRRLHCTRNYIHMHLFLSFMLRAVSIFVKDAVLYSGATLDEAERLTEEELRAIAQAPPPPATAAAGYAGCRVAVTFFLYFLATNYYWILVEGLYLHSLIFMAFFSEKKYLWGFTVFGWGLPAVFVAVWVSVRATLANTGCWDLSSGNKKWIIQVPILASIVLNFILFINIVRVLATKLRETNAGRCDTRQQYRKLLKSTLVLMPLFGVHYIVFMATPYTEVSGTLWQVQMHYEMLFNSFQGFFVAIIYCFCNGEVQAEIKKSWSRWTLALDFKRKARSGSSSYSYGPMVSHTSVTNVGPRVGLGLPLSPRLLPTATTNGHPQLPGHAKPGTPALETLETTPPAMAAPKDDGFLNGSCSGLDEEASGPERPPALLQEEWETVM
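HEK-293-derived GP2 cells expressing PTHR1 and a GloSensor cAMP reporter, 3,000/well, plated overnight, given luciferin plus IBMX (each 0.5 mM as added) for 1 h at 37 °C, then compound for 1 h at 37 °C. Luminescence was read after 15 min at room temperature.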
RXFP1 antag – antagonists of human relaxin receptor RXFP1; Q9HBX9; HEK293-RXFP1, relaxin-stimulated cAMP HTRF, 30 min; active compounds read low; activity change, negative = inhibition, % at 57.5 µM; hit rate 0.59% among 350,000;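 active = activity change of -60% or lower, but not beyond a set lower limit; inconclusive = change between -60% and -40%, or beyond the set limit; inactive = change above -40%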; note: % is set by controls: 0 for no effect and ±100 for the full control effect
RXFP1 ag – RXFP1 (human) receptor agonism | Q9HBX9 | HEK293T-RXFP1 cAMP TR-FRET, 30 min; response scale: percent of porcine relaxin response, buffer zero | Potency, µM (series often up to 57.5 µM), for inactives: at the highest dose activation, actives largely listed as activators | hit rate 0.3% among 370,000 | AID 2676; note: potency is the fitted concentration of half-maximal effect; % is set by controls: 0 for no effect and ±100 for the full control effect; nearly all actives have a fitted effect of over 60% in size
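Agonist response is measured as cAMP accumulation in an RXFP1-transfected HEK293T line under PDE4 inhibition. Values are scaled between buffer-only and 29 nM porcine relaxin, and EC50s come from standard Hill equation fits.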
TSHR antagonist – blocks TSH signaling through the human TSH receptor; TSHR-expressing cells, TSH-stimulated cAMP HTRF, 2 h; active compounds read low; activity change, negative = inhibition, % at 11.5 µM; hit rate 0.2% among 330,000; AID 504810; P16473;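 active = activity change below a set negative limit, meaning inhibition stronger than a set level, cut at about -70% in these data; inconclusive = activity change between two set negative limits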; note: % is set by controls: 0 for no effect and ±100 for the full control effect
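TSHR-expressing cells, 200/well, pre-treated with compound, then stimulated with EC80 TSH (4nM final) for 2 hours at 37 deg C. cAMP measured by competitive HTRF: anti-cAMP cryptate antibody in lysis buffer plus cAMP-d2, read after 30 minutes at room temperature.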
NPSR antag – blocks cAMP signaling of the human neuropeptide S receptor; Q6W5P4; CHO-NPSR cells, cAMP TR-FRET, antagonist mode; Potency, µM (titrated, usually from 38.3 µM), without a hit: top-dose activity change, negative = inhibition, most hits filed as inhibitors; hit rate 1% among 220,000; note: potency is the fitted concentration of half-maximal effect; % is set by controls: 0 for no effect and ±100 for the full control effect; nearly all actives have a fitted effect of over 50% in size
GLP1R cytotox – cytotoxic in the GLP-1 receptor inverse agonist counter-screen; AID 624418; HEK293 cAMP-luciferase reporter cells, luminescence, 24 h; Potency, µM (doses to about 38.3 µM), for inactives: top-dose activity change, negative = inhibition, hits mostly inhibitors; hit rate 0.13% among 410,000;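 note: loss of luciferase light is scored as toxicity; potency is the fitted concentration of half-maximal effect; % is set by controls: 0 for no effect and ±100 for the full control effect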
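Luminescence readout: signal drop marks cytotoxicity. Plated cells grew 12 h at 37 °C, 5% CO2, received 23 nL compound for 24 h, then got luciferase reagent, read after 12 min at RT.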
* = called active by the depositor; i = inactive; ? = inconclusive; . = no result given; ! = not confirmed by another sample; [ ] = another dose, or the depositor's remark. Only a selection was taken, and hits are over-represented in it overall. Unless noted, calls come from the whole dose curve; as a rule, active = well fitted curve in the direction sought with a large enough effect; inconclusive = small, poorly fitted or top-dose-only effect, or another doubt; inactive = no such curve, though single readings can be large; an effect the other way counts as inactive or inconclusive.

SMILES	PTHR1 ag	RXFP1 antag	RXFP1 ag	TSHR antagonist	NPSR antag	GLP1R cytotox
COC(=O)C1=C(c2ccc(-c3ccccc3)c(F)c2)C[C@@H]2CC[C@H]1N2C(=O)NCCCOC(C)C	i	.	0%	-83*	.	16%
COc1ccccc1N1C(=O)NC(=O)/C(=C/c2ccc3c4c(cccc24)CC3)C1=O	-9%	2	-1%	20	10µM*	-3%
CCN1C(=O)C(=C2C=C(C)N(Cc3ccco3)C(C)=C2)C(=O)N(CC)C1=S	i	19	28µM*	-5	-56%	84%
CC(C)c1nnc(NC(=O)c2nc(S(=O)(=O)Cc3ccccc3)ncc2Cl)s1	-20%	-72*!	-1%	?	.	?
CCOC(=O)c1nc2ccccc2c(=O)n1-c1ccc(C)cc1	i	-8	1%	-5	-7%[46.1 µM]	6%
O=C1NC(=O)N(Cc2ccco2)C(=O)/C1=C\c1cccn1CCOc1ccc(Cl)cc1	-26%	?	-3%	9	?	-8%
O=C1NC(=O)N(Cc2ccco2)C(=O)/C1=C/c1ccc(-c2cccc([N+](=O)[O-])c2)o1	-24%	-67*	2%	-9	?	-19%
C=CCN1C(=O)/C(=C/c2ccc(N3CCOCC3)o2)C(=O)NC1=S	i	-9	-5%	11	-15%	-12%
N#Cc1ccccc1Cn1cc(/C=C/[N+](=O)[O-])c2ccccc21	-37%	-65*	1%	-24	?	?
O=C(CCl)Nc1cc(S(=O)(=O)N2CCCCCC2)ccc1Cl	-19%	0	3%	1	-27%	11µM*
CCOC(=O)c1c(-n2c(C)cc(C=C3C(=O)NC(=S)NC3=O)c2C)sc2c1CCCC2	-61%	.	3%	-10	4µM*	2%
CCOc1ccc(N2C(=O)CC(=O)NC2=O)cc1	i	-4	-3%	-2	.	-17%
Cn1nc(-c2ccc(C(=O)Nc3ccc(OC(F)(F)F)cc3)cc2)c2ccccc2c1=O	-48%	-10	0%	.	.	-11%
Cc1ccc(NC(=O)COc2ccc(-c3nn(C)c(=O)c4ccccc34)cc2)c(C)c1	-29%	-7	3%	.	.	-12%
Fc1cc(Br)ccc1CBr	.	12	.	.	.	.
CC(C)(N)Cc1ccccc1Cl	.	20	.	.	.	.
O=C(/C=C/c1cccc(Cl)c1)c1ccc([N+](=O)[O-])o1	-47%	.	3%	-81*	.	?
COc1cc(/C=C2/CCC/C(=C\c3cc(O)c(OC)c(Cl)c3)C2=O)cc(Cl)c1O	-4%[57.5 µM]	0	0%	-13	7.9µM*	?
CN1CCN(c2ccc(CNC(=O)c3cccc4c(-c5ccc(F)c(F)c5)coc34)cc2)CC1	-46%	.	.	.	.	?
COc1ccc(/C=C2/C(=O)N(Cc3ccco3)C(=O)N(C(C)C)C2=O)cc1	-10%	-10	2%	15	3%	4%
CC(C)(C)C(=O)OC1=CN(Cc2ccccc2)S(=O)(=O)c2ccccc21	-43%	-17	1%	.	.	7%
O=C(O)COc1ccc(Cl)cc1Cl	?	2	.	.	.	15%
Cc1cc(C)cc(N2C(=O)NC(=O)/C(=C\c3cccn3-c3ccc(Cl)cc3)C2=O)c1	-18%[57.5 µM]	-10	1%	12	5µM*	6%
C#CCn1cc(/C=N/Nc2nc3ccccc3[nH]2)c2ccccc21	-29%	-38	0%	17	13µM*	?
CCOC(=O)c1c(NC(NC(=O)CF)C(Cl)(Cl)Cl)sc2c1CCCC2 (configuration not stated)	-17%	-61*	0%	-25	-38%	9%
SMILES	PTHR1 ag	RXFP1 antag	RXFP1 ag	TSHR antagonist	NPSR antag	GLP1R cytotox
O=C1NC(=O)N(c2cccc(Cl)c2)C(=O)/C1=C\c1ccc(Sc2nc3ccccc3[nH]2)o1	-1%	-32	5%	-6	-44%	17%
COc1ccccc1CNc1nc(NCc2ccccc2SC)c2sccc2n1	-92%	.	.	.	.	-26%
CCN(CC)C(=O)c1ccc(NC(=O)CCn2nc(-c3ccc(C)cc3)c3ccccc3c2=O)cc1	-17%	-79*	1%	.	.	0%
CCn1c(C)nc2cc(C(=O)N/N=C(\C)c3ccc(OC)cc3O)ccc21	i	-12	5%	-3	-3%	?
COc1cc(OC)c(OC)cc1CN1CCc2nc(N3CCN(c4ccccc4F)CC3)ncc2C1	-35%	-14	-2%	.	.	-1%
Cc1cc(C)cc(N2C(=O)NC(=O)/C(=C\c3cccn3-c3ccccc3)C2=O)c1	-55%	-15	1%	17	-55%	-8%
c1ccc(N2CCNCC2)cc1	.	17	.	.	.	.
COC(=O)C1=CN(c2ccc(C(C)(C)C)cc2)C(N)=C(C#N)C1c1cccc([N+](=O)[O-])c1 (configuration not stated)	-47%	.	.	.	.	5%
Cc1nn(CC(O)CN2c3ccccc3Sc3ccccc32)c(C)c1Br (configuration not stated)	i	-22	2%	2	6.3µM*	?
CCn1ccnc1CN1CCCC(C(=O)c2ccc(SC)cc2)C1 (configuration not stated)	i	-7	4%	3	14%	13µM*
COc1ccc(OC)c(NC(=O)c2nc(S(=O)(=O)Cc3ccc(F)cc3)ncc2Cl)c1	i	-107*	6%	.	.	?
CCOP(=O)(CCP(=O)(OCC)OCC)OCC.C[CH2][Sn]([Cl])([Cl])[CH2]C	-38%	-14	.	.	.	13µM*
CCCCCCCCCn1c2c(c(=N)c3c1CCC3)CCCC2	-95%	-81*	-1%	-6	?	?
O=C1NC(=O)N(c2ccccc2)C(=O)/C1=C/c1ccc(Sc2ccccc2)o1	-13%[57.5 µM]	-109*	5%	29	10µM*	?
Nc1cc(Cl)c2nonc2c1[N+](=O)[O-]	-20%	-24	5%	?	-37%	8.9µM*
Cc1ccc(S(=O)(=O)NN)c(C)c1N1CCCC1=O	?	12	-2%	24	6%	-1%
COc1ccc(N=C2S/C(=C\c3ccc(Cl)c([N+](=O)[O-])c3)C(=O)N2CCN(C)C)cc1	-93%	-4	2%	-23	.	11µM*
COc1cccc2c1C(=O)c1c(O)c3c(c(O)c1C2=O)C[C@@](O)(C(=O)CO)CC3OC1CC(N2CCOC(OC)C2)C(O)C(C)O1 (some centres not stated)	.	-19	.	.	.	.
CC[C@H](O)C(C[C@H](C)N(C)C)(c1ccccc1)c1ccccc1	.	18	.	.	.	.
COc1cc2c(cc1NC(=O)C(Cl)Cl)-c1ccc(NC(=O)C(Cl)Cl)cc1C2	-26%	-16	.	.	.	?
CNCCCOc1ccc(Cl)cc1C(C)(C)C	i	-85*	3%	-7	-24%	?
COc1ccc(N2C(=O)/C(=C/c3cccs3)C(=O)NC2=S)cc1	-76%	1	-1%	-6	?	-2%
O=C1C=C(c2c(O)ccc3ccccc23)c2ccccc2C1=O	-34%	?	.	.	.	10µM*
